Records with an inconclusive call do not appear. A call without a number means that no potency is given here. Values without a mark were called inactive. Calls of active or inactive are those of the source. Unless noted, calls come from the whole dose curve.
Experiments:
[1] = qHTS for Inhibitors of the Functional Ribonucleoprotein Complex (vRNP) of Lassa (LASV) Arenavirus: LASV Primary Screen - GLuc reporter signal (AID 1347082; calls by dose curve; tested in HEK293 reporter line; note: nearly all actives have a fitted effect of over 60% in size; for activity change, negative = inhibition: series mostly up to about 57 µM)
[2] = qHTS for Inhibitors of the Functional Ribonucleoprotein Complex (vRNP) of Lassa (LASV) Arenavirus: Viability assay - alamar blue signal for LASV Primary Screen (AID 1347083; calls by dose curve; tested in HEK293 reporter line; note: nearly all actives have a fitted effect of over 80% in size; for activity change, negative = reduced viability: series mostly up to about 57 µM)
[3] = qHTS for Inhibitors of the Functional Ribonucleoprotein Complex (vRNP) of Lymphocytic Choriomeningitis Arenaviruses (LCMV): Viability assay - alamar blue signal for LCMV Primary Screen (AID 1347085; calls by dose curve; tested in HEK293 reporter line; note: nearly all actives have a fitted effect of over 80% in size; for activity change, negative = lower viability: series mostly up to about 57 µM)
[4] = target: Nucleoprotein (Lymphocytic choriomeningitis virus (strain Armstrong)) (UniProt P09992); test: qHTS for Inhibitors of the Functional Ribonucleoprotein Complex (vRNP) of Lymphocytic Choriomeningitis Arenaviruses (LCMV): LCMV Primary Screen - GLuc reporter signal (AID 1347086); note: nearly all actives have a fitted effect of over 70% in size; for activity change, negative = inhibition: series mostly up to about 57 µM
Sequence of Nucleoprotein (Lymphocytic choriomeningitis virus (strain Armstrong)) (P09992 whole entry, looked up): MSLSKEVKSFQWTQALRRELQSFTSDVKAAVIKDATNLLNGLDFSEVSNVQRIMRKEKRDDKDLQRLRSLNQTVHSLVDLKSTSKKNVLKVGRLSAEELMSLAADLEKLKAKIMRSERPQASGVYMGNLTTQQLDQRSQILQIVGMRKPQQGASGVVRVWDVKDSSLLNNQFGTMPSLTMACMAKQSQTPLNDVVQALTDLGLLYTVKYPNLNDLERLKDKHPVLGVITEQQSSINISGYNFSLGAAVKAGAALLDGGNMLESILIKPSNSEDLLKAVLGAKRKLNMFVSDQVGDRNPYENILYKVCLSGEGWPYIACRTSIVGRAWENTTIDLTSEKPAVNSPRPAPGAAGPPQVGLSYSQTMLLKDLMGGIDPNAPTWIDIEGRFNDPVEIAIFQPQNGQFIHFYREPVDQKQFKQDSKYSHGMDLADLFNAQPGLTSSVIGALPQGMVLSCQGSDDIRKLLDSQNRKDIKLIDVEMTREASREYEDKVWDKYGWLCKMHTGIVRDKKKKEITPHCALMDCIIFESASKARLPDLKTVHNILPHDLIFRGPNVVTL
Potency is the fitted concentration of half-maximal effect.

| SMILES | Potency [1] | Potency [2] | Potency [3] | Potency [4] | activity change, negative = inhibition [1] | activity change, negative = reduced viability [2] | activity change, negative = lower viability [3] | activity change, negative = inhibition [4] |
| --- | --- | --- | --- | --- | --- | --- | --- | --- |
| CC(=O)OCC(=O)[C@@]1(O)CC[C@H]2[C@@H]3CCC4=CC(=O)CC[C@]4(C)[C@@H]3C(=O)C[C@@]21C | inactive | inactive | inactive | inactive |  |  |  |  |
| C[C@]12C[C@H](O)CC(CO)(CO)C1[C@H](O)C[C@@]13CC4[C@@H](CC12)[C@@]4(C)C3 (some centres not stated) | inactive | inactive | inactive | inactive |  |  |  |  |
| O=c1[nH]c(=O)c2ncn(C3OC(CO)C(O)C3O)c2[nH]1 (configuration not stated) | inactive | inactive | inactive | inactive |  |  |  |  |
| C[N+](C)(C)CCOP(=O)([O-])OC[C@H](O)CO | inactive | inactive | inactive | inactive |  |  |  |  |
| O=CN(O)CCCP(=O)(O)O | inactive | inactive | inactive | inactive |  |  |  |  |
| COc1c(C(=O)/C=C/c2ccccc2)ccc2c1C=CC(C)(C)O2 | inactive | inactive | inactive | inactive |  |  |  |  |
| CC1=CC2OC3CC4OC(=O)C=CC=CC(=O)OCCC(C)C(O)C(=O)OCC2(CC1O)C4(C)C31CO1 (configuration not stated) | inactive | inactive | inactive | inactive |  |  |  |  |
| CC(C)(C)c1ccccc1 | inactive | inactive | inactive | inactive |  |  |  |  |
| OC[C@H]1O[C@H](OCc2ccccc2)[C@H](O[C@@H]2OC[C@@H](O)[C@H](O)[C@H]2O)[C@@H](O)[C@@H]1O | inactive | inactive | inactive | inactive |  |  |  |  |
| CC1(C)Oc2cc3oc(=O)ccc3cc2C[C@@H]1O | inactive | inactive | inactive | inactive |  |  |  |  |
| C[C@H](Cn1cnc2c(N)ncnc21)OCP(=O)(O)O | inactive | inactive | inactive | inactive |  |  |  |  |
| O=c1ccc2ccc(O[C@@H]3O[C@H](CO)[C@@H](O)[C@H](O)[C@H]3O)c(O)c2o1 | inactive | inactive | inactive | inactive |  |  |  |  |
| CCCO | inactive | inactive | inactive | inactive |  |  |  |  |
| COc1cc(C2c3cc4c(c(O)c3CC3COC(=O)C32)OCO4)cc(OC)c1O (configuration not stated) | inactive | inactive | inactive | inactive |  |  |  |  |
| NC(=O)NCCCC(=O)O | inactive | inactive | inactive | inactive |  |  |  |  |
| COc1cc(CCc2cc(NC(=O)c3ccc(N4C[C@@H](C)N[C@@H](C)C4)cc3)n[nH]2)cc(OC)c1 | inactive | 34.3 µM (active) | 43.2 µM (active) | inactive |  |  |  |  |
| CCN1CCC(n2cc(CNc3cc(Cl)c4ncc(C#N)c(Nc5ccc(F)c(Cl)c5)c4c3)nn2)CC1 | inactive | inactive | inactive | inactive |  |  |  |  |
| C/C=C1/CN2C3CC1C(CO)(C(=O)OC)C2Cc1c3n(C)c2ccccc12 (configuration not stated) | inactive | inactive | inactive | inactive |  |  |  |  |
| COc1c2c(cc(O)c1C(C)=O)OC(C)(C)C=C2 | inactive | inactive | inactive | inactive |  |  |  |  |
| O=C1CCCCCCCCCCCCCCO1 | inactive | inactive | inactive | inactive |  |  |  |  |
| Cc1ccc(C(C)C)cc1O | inactive | inactive | inactive | inactive |  |  |  |  |
| CN1C2CCC1CC(OC(=O)c1cccc(O)c1)C2 (configuration not stated) | inactive | inactive | inactive | inactive |  |  |  |  |
| C=C(C)[C@@H]1CCC2=CC(=O)C[C@@H](C)[C@]2(C)C1 | inactive | inactive | inactive | inactive |  |  |  |  |

| SMILES | Potency [1] | Potency [2] | Potency [3] | Potency [4] | activity change, negative = inhibition [1] | activity change, negative = reduced viability [2] | activity change, negative = lower viability [3] | activity change, negative = inhibition [4] |
| --- | --- | --- | --- | --- | --- | --- | --- | --- |
| O=C1N[C@@H](Cc2cnc[nH]2)C(=O)N2CCC[C@@H]12 | inactive | inactive | inactive | inactive |  |  |  |  |
| C[C@@H]1CCCCCCCCCCC1=O | inactive | inactive | inactive | inactive |  |  |  |  |
| CCCCCCCCCCCC(=O)c1c(O)cccc1O | inactive | inactive | inactive | inactive |  |  |  |  |
| C=CC(=O)CCCCC | inactive | inactive | inactive | inactive |  |  |  |  |
| COc1ccc(CC2c3cc(OC)c(OC)cc3CCN2C)cc1O (configuration not stated) | inactive | inactive | inactive | inactive |  |  |  |  |
| OC[C@H]1O[C@@H](Oc2ccc(O)cc2)[C@H](O)[C@@H](O)[C@H]1O | inactive | inactive | inactive | inactive |  |  |  |  |
| OC(c1cc(C(F)(F)F)nc2c(C(F)(F)F)cccc12)C1CCCCN1 (configuration not stated) | inactive | inactive | inactive | inactive |  |  |  |  |
| Cc1c(-c2cccc3c(CCCOc4cccc5ccccc45)c(C(=O)O)n(Cc4cccnc4)c23)c(COc2ccc(N3CCN([S+](=O)([O-])N(C)C)CC3)cc2)nn1C | inactive | inactive | inactive | inactive |  |  |  |  |
| O=c1c(O)c(-c2ccccc2)oc2cc(O)cc(O)c12 | inactive | inactive | inactive | inactive |  |  |  |  |
| CCCCCc1cccc(=O)o1 | inactive | inactive | inactive | inactive |  |  |  |  |
| CCNC(=O)Nc1ccc(-c2nc3c(c(N4CCOC[C@H]4C)n2)CCN(C2COC2)C3)cc1 | 1.93 µM (active) | 1.37 µM (active) | 3.06 µM (active) | 1.53 µM (active) |  |  |  |  |
| CCCCCCCCCCCCCCCCCCCCCCCCCCCCCC | inactive | inactive | inactive | inactive |  |  |  |  |
| OC/C=C/c1ccccc1 | inactive | inactive | inactive | inactive |  |  |  |  |
| CCCCC/C=C\C/C=C\C=C\[C@@H](O)C/C=C\CCCC(=O)O |  |  |  |  | -0.303% [at 0.757 µM] | 9.41% [at 0.757 µM] | 16.7% [at 0.757 µM] | 14.7% [at 0.757 µM] |
| C=C1CC23C[C@H]4[C@@H]5[C@@]6(C)C[C@H](OC(=O)c7ccccc7)[C@@H](OC(C)=O)[C@]57[C@@H]2[C@@H](OC(C)=O)[C@H]1[C@@H](O)[C@H]3[C@H]7N4C6 | inactive | inactive | inactive | inactive |  |  |  |  |
| CCCCc1nc2ccccc2[nH]1 | inactive | inactive | inactive | inactive |  |  |  |  |
| O=c1oc(-c2ccc(O)c(O)c2)cc2cccc(O)c12 | inactive | inactive | inactive | inactive |  |  |  |  |
| COc1c(O)c(O)c2oc(-c3ccccc3)cc(=O)c2c1OC | inactive | inactive | inactive | inactive |  |  |  |  |
| CC1OC(OC2C(CO)OC(OCC3OC(OC(=O)[C@@]45CCC(C)(C)C[C@@H]4C4=CC[C@@H]6[C@@]7(C)CCC(OC8OCC(O)C(O)C8OC8OC(C)C(O)C(O)C8O)[C@@](C)(CO)C7CC[C@@]6(C)[C@]4(C)CC5)C(O)C(O)C3O)C(O)C2O)C(O)C(O)C1O (some centres not stated) | inactive | inactive | inactive | inactive |  |  |  |  |
| COc1cccc2c(=O)c3ccoc3n(C)c12 | inactive | inactive | inactive | inactive |  |  |  |  |
| CC1CCC(=O)O1 (configuration not stated) | inactive | inactive | inactive | inactive |  |  |  |  |
| N[C@@H](CSS(=O)(=O)O)C(=O)O | inactive | inactive | inactive | inactive |  |  |  |  |
| C=C1CCC(OC(C)=O)C2(C)CCC3C(C)C(=O)OC3C12O (configuration not stated) | inactive | inactive | inactive | inactive |  |  |  |  |

| SMILES | Potency [1] | Potency [2] | Potency [3] | Potency [4] | activity change, negative = inhibition [1] | activity change, negative = reduced viability [2] | activity change, negative = lower viability [3] | activity change, negative = inhibition [4] |
| --- | --- | --- | --- | --- | --- | --- | --- | --- |
| c1ccc(CN(Cc2ccccc2)Cc2ccccc2)cc1 | inactive | inactive | inactive | inactive |  |  |  |  |
| C=C1[C@@H](OC(C)=O)CC[C@]2(C)[C@@H]1C[C@@H]1C[C@H](OC(C)=O)C(C)=C([C@@H](OC(C)=O)[C@@H]2OC(C)=O)C1(C)C | inactive | inactive | inactive | inactive |  |  |  |  |
| COc1cc(-c2ccccc2)nc2ccccc12 | inactive | inactive | inactive | inactive |  |  |  |  |
| COc1c(O)cc2c(=O)oc3c(OC)c(O)cc4c(=O)oc1c2c34 | inactive | inactive | inactive | inactive |  |  |  |  |
| CC1=C(O)C(=O)OC1C (configuration not stated) | inactive | inactive | inactive | inactive |  |  |  |  |
| COc1ccc(C=CC(=O)Nc2ccccc2C(=O)O)cc1OC | inactive | inactive | inactive | inactive |  |  |  |  |
| CC1(C)CCC[C@@]2(C)[C@@H]1CC[C@@]1(C)OC(=O)C[C@H]21 | inactive | inactive | inactive | inactive |  |  |  |  |
| O=c1c(-c2ccc(O)cc2)coc2cc(OC3OC(CO)C(O)C(O)C3O)ccc12 (configuration not stated) | inactive | inactive | inactive | inactive |  |  |  |  |
| CC1(C)OC2CC3C4CC(F)C5=CC(=O)C=CC5(C)C4C(O)CC3(C)[C@]2(C(=O)CO)O1 (some centres not stated) | inactive | inactive | inactive | inactive |  |  |  |  |
| COc1ccc([C@@]23Oc4cc(OC)cc(OC)c4[C@]2(O)[C@H](O)[C@H](C(=O)N(C)C)[C@H]3c2ccccc2)cc1 | inactive | inactive | inactive | inactive |  |  |  |  |
| CCCCN | inactive | inactive | inactive | inactive |  |  |  |  |
| COC(=O)Nc1ccc(C)c(NC(=O)OC)c1 | inactive | inactive | inactive | inactive |  |  |  |  |
| CC(C)=CCC[C@](C)(O[C@@H]1O[C@H](CO[C@@H]2OC[C@H](O[C@@H]3OC[C@@H](O)[C@H](O)[C@H]3O)[C@H](O)[C@H]2O)[C@@H](O)[C@H](O)[C@H]1O)C1CC[C@]2(C)C1[C@H](O)CC1[C@@]3(C)CC[C@H](O)C(C)(C)C3[C@@H](O)C[C@]12C (some centres not stated) | inactive | inactive | inactive | inactive |  |  |  |  |
| C[C@@H]1O[C@@H](OC2C(O)C(OCCc3ccc(O)c(O)c3)OC(CO)C2OC(=O)/C=C/c2ccc(O)c(O)c2)[C@H](O)[C@H](O)[C@H]1O (some centres not stated) | inactive | inactive | inactive | inactive |  |  |  |  |
| CC(C)=CCCC(C)CCOC=O (configuration not stated) | inactive | inactive | inactive | inactive |  |  |  |  |
| C[C@@]12CCC3[C@@](CCC4[C@@]3(C)CCC[C@@]4(C)C(=O)O)(CC1=O)C2 (some centres not stated) | inactive | inactive | inactive | inactive |  |  |  |  |
| O=c1c(-c2ccc(O)cc2)coc2cc(OC3O[C@H](CO)[C@H](O)[C@H](O)[C@H]3O)cc(O)c12 (some centres not stated) | 19.3 µM (active) | 17.2 µM (active) | 21.7 µM (active) | 19.3 µM (active) |  |  |  |  |
| CN1c2c(nc(N)[nH]c2=O)NCC1CNc1ccc(C(=O)NC(CCC(=O)O)C(=O)O)cc1 (configuration not stated) | inactive | inactive | inactive | inactive |  |  |  |  |
| COc1ccc(-c2coc3cc(OC)cc(O)c3c2=O)cc1 | inactive | inactive | inactive | inactive |  |  |  |  |
| C=C(CC[C@@H](O)C(C)(C)O)[C@H]1CC[C@]2(C)[C@@H]1CCC1[C@@]3(C)CC[C@H](O)C(C)(C)C3CC[C@]12C (some centres not stated) | inactive | inactive | inactive | inactive |  |  |  |  |
| CC1=CC(=O)CCC1 | inactive | inactive | inactive | inactive |  |  |  |  |
| O=c1oc(-c2ccc(O)c(O)c2)cc2cc(O)cc(O)c12 | inactive | inactive | inactive | inactive |  |  |  |  |
